From PubChem BioAssay (NCATS) come the findings set out here.

“And” between values parts separate entries of the source, which are not always exact repeats. Equal entries are not always repeated. The source made the active and inactive calls. Unless noted, calls come from the whole dose curve.

Assay [1] deals with Estrogen receptor (Homo sapiens) (UniProt P03372). Description: qHTS assay for small molecule antagonists of estrogen receptor alpha signaling (AID 588513; active = well fitted curve in the direction sought with a large enough effect in the signal ratio, with a control signal flat, not every such curve was filed as active; inconclusive = small, poorly fitted or top-dose-only effect, or effect the other way, or a change in a side signal; inactive = no such curve, though single readings can be large or run the other way; the % refers to the signal ratio; note: potency is the fitted concentration of half-maximal effect). The method, boiled down:
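ER-alpha-UAS-bla GripTite HEK 293 cells in medium with 2% charcoal/dextran-treated FBS were preincubated 4 h at 37 C, dosed with compound (1:2 titration), stimulated with 0.5nM 17-beta-estradiol for 18 h, then read by CCF4 beta-lactamase fluorescence.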
For orientation: Quantitative high-throughput screening tests each substance at several concentrations.

The target is the same in assay [2]. Description: qHTS assay for small molecule agonists of estrogen receptor alpha signaling (AID 588514).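 Note: 0% = vehicle only and 100% = reference agonist; nearly all actives have a fitted effect of over 70% in size.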 Put shortly:
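Cells were plated at 5000/well, incubated 4 hrs at 37 C, dosed with compound titration series, incubated 18 hrs at 37 C, loaded with CCF4 dye for 2 hrs at RT, then fluorescence was read.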

Assay [3] addresses Glucocorticoid receptor (Homo sapiens) (UniProt P04150). Description: qHTS assay for small molecule antagonists of glucocorticoid receptor signaling (AID 588533; active = well fitted inhibition curve with a large enough effect in the signal ratio, with a control signal flat, not every such curve was filed as active; inconclusive = small, poorly fitted or top-dose-only effect, or effect the other way, or a change in a side signal; the % refers to the signal ratio;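 note: cells stimulated with 2 nM dexamethasone as agonist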; note: potency is the fitted concentration of half-maximal effect). Put shortly:
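Antagonist-mode qHTS: compound titrations added to GRE-bla HeLa cells, then dexamethasone 2 nM final; 18 h, 37 C. CCF4 FRET fluorescence normalized to dexamethasone and DMSO; IC50 from Hill fit.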

Assay [4] is described as follows: qHTS assay for small molecule antagonists of retinoid X receptor alpha signaling (AID 588546; active = well fitted inhibition curve with a large enough effect in the signal ratio, with a control signal flat, not every such curve was filed as active; inconclusive = small, poorly fitted or top-dose-only effect, or effect the other way, or a change in a side signal; inactive = no such curve, though single readings can be large or run the other way; the % refers to the signal ratio; note: potency is the fitted concentration of half-maximal effect;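 for max response: cells stimulated with 9-cis-retinoic acid as agonist; % is set by controls: 0 for no effect and ±100 for the full control effect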). The conditions noted are these: HEK293T RXRa-UAS-bla, beta-lactamase ratio, antagonist mode; measured here: W530 green channel, cytotoxicity proxy. The method, boiled down:
(§1)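 Beta-lactamase reporter inhibition, read as CCF4 fluorescence ratio (ex 405, em 460/530 nm) after 2 h at RT. HEK293T UAS-bla cells, 2500/well, were stimulated with 9-cis-RA at 500 or 100 nM final alongside test compound for 18 h at 37 C.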

For assay [5], the target named is Retinoic acid receptor RXR-alpha (Homo sapiens) (UniProt P19793). Described as above. The conditions noted are these: HEK293T RXRa-UAS-bla, beta-lactamase ratio, antagonist mode. The method, boiled down:
as §1

A short description of assay [6]: qHTS assay for small molecule agonists of the antioxidant response element (ARE) signaling pathway measured by Nrf2-dependant transcriptional activity (AID 720636; active = well fitted curve in the direction sought with a large enough effect in the repeat runs; inconclusive = weak or mixed curves; inactive = no such curve, though single readings can be large; an effect the other way counts as inactive or inconclusive; note: potency is the fitted concentration of half-maximal effect; for activation: % of control where 0% means no effect). The method, boiled down: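 Nrf2-dependent transcription read as ONE-Glo luciferase signal from ARE-luc HepG2 reporter cells after 16 hr compound treatment at 37 C, 5% CO2, in assay medium with 1% dialyzed FBS.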

The nature of assay [7]: qHTS assay for small molecule agonists of the antioxidant response element (ARE) signaling pathway measured by Nrf2-dependant transcriptional activity - cell viability counter screen (AID 720653; active = well fitted curve in the direction sought with a large enough effect in the repeat runs; inconclusive = weak or mixed curves; inactive = no such curve, though single readings can be large; an effect the other way counts as inactive or inconclusive; note: % is set by controls: 0 for no effect and ±100 for the full control effect). The conditions noted are these: ARE-bla HepG2 viability, CellTiter-Glo ATP luminescence, 16 h; max response: stronger effect = lower value. The method, boiled down:
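ARE-bla HepG2 cells (2,000/well) rested 5 hrs at 37C/5% CO2, then exposed to compounds in DMSO for 16 hrs. Viability was read in the same wells as intracellular ATP by luminescence, 30 min at room temperature after reagent addition.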

In assay [8] the target is Peroxisome proliferator-activated receptor delta (Homo sapiens) (UniProt Q03181). Kind of assay: qHTS assay for small molecule agonists of peroxisome proliferator-activated receptor delta signaling (AID 588534).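 Note: 0% = DMSO basal wells and 100% = positive control agonist at 10 µM.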 The method, boiled down: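 Fluorescence from CCF4 substrate cleavage by beta-lactamase reporter, read 2 hrs at RT, measured agonist activity. Compounds were tested with 18 hrs exposure at 37 C. Concentration-response data fitted to Hill equation.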

Assay [9] has as its target Peroxisome proliferator-activated receptor gamma (Homo sapiens) (UniProt P37231). Description: qHTS assay for small molecule agonists of peroxisome proliferator-activated receptor gamma signaling (AID 588536; active = well fitted curve in the direction sought with a large enough effect in the signal ratio, with a control signal flat, not every such curve was filed as active; inconclusive = small, poorly fitted or top-dose-only effect, or effect the other way, or a change in a side signal; inactive = no such curve, though single readings can be large or run the other way; the % refers to the signal ratio;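 note: 0% = DMSO basal wells and 100% = rosiglitazone at 2 µM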). The method, boiled down: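 Ratiometric blue/green fluorescence (405 nm excitation; 460 and 530 nm emission) from CCF4-loaded HEK293 reporter cells serves as signal. Exposure to test compounds lasts 16 h at 37 C in medium containing 1% charcoal/dextran-treated serum.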

Assay [10] shares this target. Kind of assay: qHTS assay for small molecule antagonists of peroxisome proliferator-activated receptor gamma signaling (AID 588537; active = well fitted inhibition curve with a large enough effect in the signal ratio, with a control signal flat, not every such curve was filed as active; inconclusive = small, poorly fitted or top-dose-only effect, or effect the other way, or a change in a side signal; the % refers to the signal ratio;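 note: reporter cells co-stimulated with 50 nM rosiglitazone agonist during compound treatment; % of control where 0% means no effect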). Put shortly:
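We seeded GeneBLAzer HEK293 reporter cells at 3000 per well, allowed 6-6.5 h attachment at 37 C, then co-treated with test compound titrations and 50 nM rosiglitazone overnight (16 h). Inhibition was quantified from 460/530 nm emission ratios.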

The target of assay [11] is Vitamin D3 receptor (Homo sapiens) (UniProt P11473). Description: qHTS assay for small molecule antagonists of vitamin D receptor signaling (AID 588541).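 Note: receptor activated by calcitriol during compound treatment; series mostly up to about 77 µM; % is set by controls: 0 for no effect and ±100 for the full control effect.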 The method, boiled down: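 VDR-UAS-bla HEK293T cells (2000/well, 2% charcoal-stripped FBS) were treated with titrated compounds plus 1-alpha,25-dihydroxyvitamin D3 (50 nM or 3 nM final) for 16 h at 37 C. CCF4 beta-lactamase fluorescence was read; Hill fits gave IC50.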

In assay [12] the target is Retinoic acid receptor RXR-alpha (Homo sapiens) (UniProt P19793). Kind of assay: qHTS assay for small molecule agonists of retinoid X receptor alpha signaling (AID 588544).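 For activation: 0% = DMSO basal wells and 100% = reference agonist.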
For assay [13], the target named is Thyroid hormone receptor beta (Homo sapiens) (UniProt P10828). Description: qHTS assay for small molecule agonists of thyroid hormone receptor beta signaling (AID 588545).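 Note: 0% = DMSO only and 100% = 10 nM T3.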 The method, boiled down:
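TR-UAS-bla GripTite HEK 293 cells (2500/well, medium with 2% charcoal/dextran FBS) were treated in agonist mode for 18 h at 37 C, titrated. Beta-lactamase was read by CCF4 ratio after 2 h; normalized to 10 nM T3 (100%) and DMSO, Hill-fitted for EC50 and efficacy.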

Assay [14] has the same target. Description: qHTS assay for small molecule antagonists of thyroid hormone receptor beta signaling (AID 588547; active = well fitted inhibition curve with a large enough effect in the signal ratio, with a control signal flat, not every such curve was filed as active; inconclusive = small, poorly fitted or top-dose-only effect, or effect the other way, or a change in a side signal; the % refers to the signal ratio;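 note: cells stimulated with 0.4 nM T3 agonist during compound exposure; series mostly up to about 77 µM; % is set by controls: 0 for no effect and ±100 for the full control effect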). The conditions noted are these: TR-UAS-bla HEK293, beta-lactamase ratio, antagonist mode, 18 h. The method, boiled down:
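TR-UAS-bla GripTite HEK293 cells in 2% charcoal/dextran FBS medium were preincubated 4 h at 37 C, given compound (0.59 nM to 92 uM) plus 0.4 nM T3 (final) for 18 h, then CCF4 for 2 h at RT; Hill fit gave IC50.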

Assay [15] can be described thus: qHTS assay for small molecule activators of the p53 signaling pathway (AID 651743; active = well fitted activation curve with a large enough effect in the signal ratio, not every such curve was filed as active; inconclusive = small, poorly fitted or top-dose-only effect, or a change in a side signal; the % refers to the signal ratio; note: series mostly up to about 92 µM; % of control where 0% means no effect). The conditions noted are these: HCT-116 p53RE-bla, beta-lactamase FRET ratio, 16 h; activation: stronger effect = higher value. The method, boiled down: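 Cell-based beta-lactamase reporter (p53 response elements, HCT-116 background). After a 5-hour preincubation, cells received compound for 16 hours at 37 C; substrate development ran 2 hours at room temperature.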

Assay [16] in a line: qHTS assay for environmental chemicals that activate the Aryl hydrocarbon Receptor (AhR) signaling pathway (AID 651777; active = well fitted curve in the direction sought with a large enough effect; inconclusive = small, poorly fitted or top-dose-only effect, or another doubt; inactive = no such curve, though single readings can be large; an effect the other way counts as inactive or inconclusive; note: % of control where 0% means no effect; nearly all actives have a fitted effect of over 15% in size). As to conditions: 1A2-DRE human hepatoma cells, luciferase, 24 h; activation: stronger effect = higher value. The method, boiled down: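 Luminescence (One-Glo, 30 min, room temperature) reports AhR-driven luciferase in stably transfected human hepatoma cells bearing DRE and CYP1A2 promoter. Cells (1,200/well) were treated with compound for 24 hr at 37 C in qHTS format.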

The target in assay [17] is Peroxisome proliferator-activated receptor alpha (Homo sapiens) (UniProt Q07869). Description: qHTS assay for small molecule agonists of the peroxisome proliferator-activated receptor alpha (PPARalpha) signaling pathway (AID 651778; active = well fitted curve in the direction sought with a large enough effect; inconclusive = small, poorly fitted or top-dose-only effect, or another doubt; inactive = no such curve, though single readings can be large; an effect the other way counts as inactive or inconclusive; note: % of control where 0% means no effect). The conditions noted are these: PathHunter PPARalpha complementation, chemiluminescence, 6 h; max response: stronger effect = higher value. Put shortly: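 Cells plated at 2,000/well and held overnight at 37 C, 5% CO2, then compound added by pin tool for 6 hr; after PathHunter detection reagent and 60 min at room temperature, chemiluminescence from enzyme complementation was read.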

A short description of assay [18]: qHTS assay for cell viability of HEK293 cells (AID 743288; active = well fitted curve in the direction sought with a large enough effect; inconclusive = small, poorly fitted or top-dose-only effect, or another doubt; inactive = no such curve, though single readings can be large; an effect the other way counts as inactive or inconclusive; note: % is set by controls: 0 for no effect and ±100 for the full control effect; nearly all actives have a fitted effect of over 50% in size). As to conditions: ATP luminescence (CellTiter-Glo), 18 h; max response: stronger effect = lower value. The method, boiled down: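 Parental HEK293 cells were seeded at 2,000 cells/well, rested at least 5 h at 37 C, then exposed to compounds in DMSO for 18 h at 37 C. Viability was read as ATP-dependent luciferase luminescence after 30 min at room temperature.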

Assay [19] can be described thus: qHTS assay for cell viability of the p53RE-bla HCT-116 cell line (AID 743292; active = well fitted curve in the direction sought with a large enough effect; inconclusive = small, poorly fitted or top-dose-only effect, or another doubt; inactive = no such curve, though single readings can be large; an effect the other way counts as inactive or inconclusive; note: % is set by controls: 0 for no effect and ±100 for the full control effect; nearly all actives have a fitted effect of over 55% in size). The method, boiled down: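 ATP-based luminescent viability (CellTiter-Glo, 30 min RT) after 16 h compound treatment at 37 C of p53RE-bla HCT-116 cells, seeded at 4,000 cells/well and rested 5 h before dosing.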
Assay [20] in a line: qHTS assay for small molecule agonists of retinoid X receptor alpha signaling (AID 588544).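 For activation: 0% = DMSO basal wells and 100% = reference agonist.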 The conditions noted are these: HEK293T RXRa-UAS-bla, beta-lactamase reporter, 18 h; 530 nm emission.

Chain of Vitamin D3 receptor (Homo sapiens) (P11473 whole entry, looked up): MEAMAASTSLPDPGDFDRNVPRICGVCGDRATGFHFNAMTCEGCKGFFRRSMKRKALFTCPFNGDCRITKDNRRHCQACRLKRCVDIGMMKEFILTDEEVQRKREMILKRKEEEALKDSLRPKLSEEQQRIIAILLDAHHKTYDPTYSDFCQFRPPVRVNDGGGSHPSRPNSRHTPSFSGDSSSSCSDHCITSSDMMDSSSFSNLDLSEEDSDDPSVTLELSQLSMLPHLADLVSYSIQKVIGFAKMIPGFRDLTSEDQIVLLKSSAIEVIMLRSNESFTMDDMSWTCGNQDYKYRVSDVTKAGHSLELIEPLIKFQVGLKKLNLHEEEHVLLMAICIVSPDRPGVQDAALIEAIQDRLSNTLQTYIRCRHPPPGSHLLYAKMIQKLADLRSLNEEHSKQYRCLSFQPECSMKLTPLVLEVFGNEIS
Chain of Estrogen receptor (Homo sapiens) (P03372 whole entry, looked up): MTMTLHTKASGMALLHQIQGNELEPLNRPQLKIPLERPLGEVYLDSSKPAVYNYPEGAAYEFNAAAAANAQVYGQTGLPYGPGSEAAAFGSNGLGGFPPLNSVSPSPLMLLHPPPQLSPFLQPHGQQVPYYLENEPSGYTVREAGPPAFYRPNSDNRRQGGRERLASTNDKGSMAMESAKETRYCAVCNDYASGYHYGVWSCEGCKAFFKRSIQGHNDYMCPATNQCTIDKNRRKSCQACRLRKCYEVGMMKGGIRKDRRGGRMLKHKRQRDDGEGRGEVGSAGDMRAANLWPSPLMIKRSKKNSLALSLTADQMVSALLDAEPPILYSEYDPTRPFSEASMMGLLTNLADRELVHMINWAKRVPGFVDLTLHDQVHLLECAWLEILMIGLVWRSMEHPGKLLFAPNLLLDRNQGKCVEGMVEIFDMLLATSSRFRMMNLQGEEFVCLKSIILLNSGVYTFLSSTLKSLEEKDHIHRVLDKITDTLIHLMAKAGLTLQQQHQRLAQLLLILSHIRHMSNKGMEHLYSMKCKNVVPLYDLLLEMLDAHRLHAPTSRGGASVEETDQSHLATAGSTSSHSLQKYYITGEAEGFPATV
Chain of Peroxisome proliferator-activated receptor alpha (Homo sapiens) (Q07869 whole entry, looked up): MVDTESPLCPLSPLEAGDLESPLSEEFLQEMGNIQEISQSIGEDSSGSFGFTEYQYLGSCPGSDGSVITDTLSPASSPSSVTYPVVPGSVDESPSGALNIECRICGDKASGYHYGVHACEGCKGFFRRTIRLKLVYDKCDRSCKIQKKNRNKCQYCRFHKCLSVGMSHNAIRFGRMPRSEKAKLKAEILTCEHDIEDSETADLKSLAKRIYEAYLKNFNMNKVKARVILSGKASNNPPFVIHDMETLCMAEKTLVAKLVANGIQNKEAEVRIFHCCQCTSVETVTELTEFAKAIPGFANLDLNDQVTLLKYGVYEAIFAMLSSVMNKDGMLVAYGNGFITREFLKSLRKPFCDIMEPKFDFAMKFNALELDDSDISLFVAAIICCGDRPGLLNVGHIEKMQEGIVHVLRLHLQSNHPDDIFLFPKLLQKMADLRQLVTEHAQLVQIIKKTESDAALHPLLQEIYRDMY
Chain of Thyroid hormone receptor beta (Homo sapiens) (P10828 whole entry, looked up): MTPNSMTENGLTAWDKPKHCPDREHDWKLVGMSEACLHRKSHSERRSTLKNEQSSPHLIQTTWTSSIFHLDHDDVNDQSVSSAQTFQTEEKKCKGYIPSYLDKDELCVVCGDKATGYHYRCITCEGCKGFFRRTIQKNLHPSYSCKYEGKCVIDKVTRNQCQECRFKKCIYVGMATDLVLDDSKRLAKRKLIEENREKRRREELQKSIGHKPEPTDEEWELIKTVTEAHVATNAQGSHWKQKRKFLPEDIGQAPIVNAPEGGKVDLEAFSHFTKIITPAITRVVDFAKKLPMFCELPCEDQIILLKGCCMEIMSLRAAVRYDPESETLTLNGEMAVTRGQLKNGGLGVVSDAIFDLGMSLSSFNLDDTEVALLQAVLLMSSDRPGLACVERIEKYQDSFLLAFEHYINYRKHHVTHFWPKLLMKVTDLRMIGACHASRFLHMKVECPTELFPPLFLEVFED
Chain of Retinoic acid receptor RXR-alpha (Homo sapiens) (P19793 whole entry, looked up): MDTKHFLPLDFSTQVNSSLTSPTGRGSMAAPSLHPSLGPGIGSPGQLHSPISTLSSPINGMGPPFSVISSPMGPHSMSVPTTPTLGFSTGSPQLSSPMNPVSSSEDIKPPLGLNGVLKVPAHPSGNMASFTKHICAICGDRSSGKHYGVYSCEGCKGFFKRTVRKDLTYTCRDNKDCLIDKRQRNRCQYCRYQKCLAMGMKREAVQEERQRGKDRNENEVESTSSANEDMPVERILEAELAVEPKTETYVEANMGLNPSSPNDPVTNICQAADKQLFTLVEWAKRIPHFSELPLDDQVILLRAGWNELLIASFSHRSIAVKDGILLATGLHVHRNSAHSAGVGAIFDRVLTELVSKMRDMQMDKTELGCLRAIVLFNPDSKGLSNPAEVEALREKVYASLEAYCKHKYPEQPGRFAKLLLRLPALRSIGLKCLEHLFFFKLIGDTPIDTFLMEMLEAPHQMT
Chain of Glucocorticoid receptor (Homo sapiens) (P04150 whole entry, looked up): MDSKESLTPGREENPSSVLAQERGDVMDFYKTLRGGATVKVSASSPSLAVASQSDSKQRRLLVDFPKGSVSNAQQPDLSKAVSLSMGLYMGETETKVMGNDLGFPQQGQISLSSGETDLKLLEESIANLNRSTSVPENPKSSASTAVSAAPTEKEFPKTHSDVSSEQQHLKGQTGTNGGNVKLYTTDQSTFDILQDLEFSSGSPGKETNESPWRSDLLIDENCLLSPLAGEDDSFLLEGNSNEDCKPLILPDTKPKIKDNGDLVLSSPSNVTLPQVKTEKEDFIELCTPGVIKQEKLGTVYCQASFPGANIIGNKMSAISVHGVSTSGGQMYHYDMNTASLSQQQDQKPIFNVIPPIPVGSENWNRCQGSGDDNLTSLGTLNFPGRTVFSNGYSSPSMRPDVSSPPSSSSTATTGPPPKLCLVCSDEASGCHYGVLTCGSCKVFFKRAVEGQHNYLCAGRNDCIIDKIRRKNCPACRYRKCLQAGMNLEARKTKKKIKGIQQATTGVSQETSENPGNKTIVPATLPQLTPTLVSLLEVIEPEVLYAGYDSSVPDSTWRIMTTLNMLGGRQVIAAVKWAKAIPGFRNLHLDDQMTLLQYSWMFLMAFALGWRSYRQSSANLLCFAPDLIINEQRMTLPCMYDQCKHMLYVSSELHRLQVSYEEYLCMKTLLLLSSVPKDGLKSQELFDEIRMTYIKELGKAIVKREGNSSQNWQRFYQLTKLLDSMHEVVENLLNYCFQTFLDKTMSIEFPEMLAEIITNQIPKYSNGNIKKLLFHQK
Chain of Peroxisome proliferator-activated receptor gamma (Homo sapiens) (P37231 whole entry, looked up): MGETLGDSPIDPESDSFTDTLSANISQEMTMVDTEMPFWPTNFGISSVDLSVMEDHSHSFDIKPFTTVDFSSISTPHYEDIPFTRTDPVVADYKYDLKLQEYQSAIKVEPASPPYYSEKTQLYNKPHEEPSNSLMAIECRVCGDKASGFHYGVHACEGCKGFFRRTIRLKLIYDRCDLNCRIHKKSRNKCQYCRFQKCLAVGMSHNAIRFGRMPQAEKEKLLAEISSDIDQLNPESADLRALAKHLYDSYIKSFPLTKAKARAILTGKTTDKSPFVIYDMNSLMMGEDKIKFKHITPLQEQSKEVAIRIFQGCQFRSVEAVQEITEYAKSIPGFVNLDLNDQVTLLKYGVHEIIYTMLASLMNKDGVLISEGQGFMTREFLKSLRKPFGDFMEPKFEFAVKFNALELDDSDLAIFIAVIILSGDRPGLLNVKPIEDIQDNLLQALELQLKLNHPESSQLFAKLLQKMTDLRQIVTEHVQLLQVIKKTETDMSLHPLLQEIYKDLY
Chain of Peroxisome proliferator-activated receptor delta (Homo sapiens) (Q03181 whole entry, looked up): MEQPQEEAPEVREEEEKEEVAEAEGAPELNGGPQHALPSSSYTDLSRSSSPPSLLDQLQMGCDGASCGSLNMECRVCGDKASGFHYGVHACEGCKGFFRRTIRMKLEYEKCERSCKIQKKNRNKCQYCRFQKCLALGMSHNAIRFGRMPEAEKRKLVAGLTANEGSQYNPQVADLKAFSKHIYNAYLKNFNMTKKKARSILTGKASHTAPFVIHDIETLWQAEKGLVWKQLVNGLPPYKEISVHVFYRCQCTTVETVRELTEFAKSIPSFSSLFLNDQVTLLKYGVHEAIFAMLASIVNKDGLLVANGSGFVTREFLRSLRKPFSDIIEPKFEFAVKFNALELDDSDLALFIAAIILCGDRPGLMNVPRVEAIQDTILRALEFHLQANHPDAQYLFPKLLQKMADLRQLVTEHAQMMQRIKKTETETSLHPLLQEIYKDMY

`C=CC(=O)OCC(CO)(COC(=O)C=C)COC(=O)C=C`: the Potency is 7.94 µM [inconclusive] (active) in [1]; 22.4 µM (active) and 20 µM (active) in assay [3]; 5.62 µM (active) in assay [5]; 16.8 µM (active) and 12.2 µM (active) in assay [6]. For the same compound, the Potency entry in assay [2] is “inactive”. The values for the max response in [4] and in [7] were -17.9% and -24.9% (inactive), respectively.
For the compound `COC(=O)NS(=O)(=O)c1ccc(N)cc1`, the Potency entry in [1], in [2], in assay [3], in assay [9], in [10] and in assay [11] was “inactive” throughout. Further, the Potency result in assay [12], in assay [13], in [6] and in [19] was “inactive” throughout. Moreover, the compound was classed as inactive in assay [8]. For the same compound, the max response in assay [4] is 6.39% and -8.17%; in [17] it was 0.635% (inactive) and -1.36% (inactive); in assay [7], 9.3% (inactive) and -4.17% (inactive); in [18], 0.196% (inactive) and -9.27% (inactive). Also, in [14], the activity change % (negative = inhibition) was -3.22% (inactive) and 3.54% (inactive). Also, the activation in assay [15] was -7.42% (inactive) and -0.724% (inactive); in assay [16] it was -0.0088% (inactive) and 0.402% (inactive).
`CCc1ccc(C(=O)NN(C(=O)c2cc(C)cc(C)c2)C(C)(C)C)cc1`: the Potency result in assay [1], in [2], in assay [3], in [9], in [12] and in assay [13] was “inactive” throughout. The Potency result in assay [6] and in assay [19] was “inactive” in each case. In assay [8], the outcome was inactive. Moreover, the max response in [20] was 1.33%; in assay [17], -0.946% (inactive); in [7] it was -4.5% (inactive); in assay [18], -11.8% (inactive). In assay [14], the activity change % (negative = inhibition) was 18% (inactive). Moreover, the activation is 3.11% (inactive) in assay [15] and 1.38% (inactive) in assay [16].
On to `COCC(=O)N(c1c(C)cccc1C)[C@H](C)C(=O)OC`, for which the Potency result in [1], in assay [2], in [9], in [10], in [11] and in [12] was “inactive” in each case. The Potency result in assay [6] and in assay [19] was “inactive” each time. For the same compound, in [8], the result was inactive. The max response was -8.28% in [20]; -4.91% in assay [4]; -14.1% (inactive) in [5]; -2.34% (inactive) in assay [7]; -1.89% (inactive) in [18]. Also, the values for the activation in assay [15] and in assay [16] were -0.822% (inactive) and 1.21% (inactive), respectively.
Regarding `CNC(=O)Oc1cc(C)cc(C(C)C)c1`, the Potency result in [1], in [2], in assay [9], in [10], in assay [11] and in [12] was “inactive” each time. Moreover, the Potency result in assay [13], in [6] and in assay [19] was “inactive” throughout. The call in [8] was inactive. The max response in assay [4] was -5.53%; in assay [5] it was -3.46% (inactive); in [7], 3.5% (inactive); in [18], -6.56% (inactive). For the same compound, the activity change % (negative = inhibition) in assay [14] was 4.48% (inactive). Besides, the activation in assay [15] is 6.05% (inactive); in assay [16], 0.548% (inactive).
In the case of `COP(=O)(OC)Oc1ccc([N+](=O)[O-])cc1`, the Potency result in assay [1], in assay [2], in [13], in [6] and in assay [19] was “inactive” each time. Besides, the activation in assay [16] was 0.442% (inactive). The max response was -5.35% (inactive) in assay [17], -1.73% (inactive) in assay [7] and -12.8% (inactive) in assay [18].
